Data taken from the supplement of paper PMC9492666.

Experiments:
[1] = tested on: HCC1937; assay: relative cell viability, compound + erastin, vs DMSO (fraction of DMSO control); higher = less growth inhibition; settings: 72 h
[2] = tested on: MDA-MB-231; assay: as above; settings: 72 h
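Note: viability read by CCK-8 kit in 96-well plates, part of a combination screen pairing lipid-metabolism-targeting compounds with erastin.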

SMILES	relative cell viability [1]	relative cell viability [2]
CCCCCCCCCCCC1=C(O)C(=O)C=C(O)C1=O [Embelin] + CCOc1ccccc1-n1c(C(C)N2CCN(C(=O)COc3ccc(Cl)cc3)CC2)nc2ccccc2c1=O [erastin]	0.72	0.575
O=C(O)c1cc(F)c2nc(N3[C@@H]4CC[C@H]3C[C@@H](OCc3c(-c5ccccc5OC(F)(F)F)noc3C3CC3)C4)sc2c1 [Tropifexor] + CCOc1ccccc1-n1c(C(C)N2CCN(C(=O)COc3ccc(Cl)cc3)CC2)nc2ccccc2c1=O [erastin]	0.658	0.652
C[C@@]12C[C@@H](c3ccoc3)OC(=O)[C@@H]1CC[C@]1(C)[C@H]2[C@@H]2C=C[C@@]1(O)C(=O)O2 [Columbin] + CCOc1ccccc1-n1c(C(C)N2CCN(C(=O)COc3ccc(Cl)cc3)CC2)nc2ccccc2c1=O [erastin]	0.607	0.688
CC[C@H](C)C(=O)O[C@H]1C[C@@H](C)C=C2C=C[C@H](C)[C@H](CC[C@@H]3C[C@@H](O)CC(=O)O3)[C@H]21 [Lovastatin] + CCOc1ccccc1-n1c(C(C)N2CCN(C(=O)COc3ccc(Cl)cc3)CC2)nc2ccccc2c1=O [erastin]	0.804	0.569
CC(C)(Oc1ccc(Cl)cc1)C(=O)O [Clofibric acid] + CCOc1ccccc1-n1c(C(C)N2CCN(C(=O)COc3ccc(Cl)cc3)CC2)nc2ccccc2c1=O [erastin]	0.923	0.592
COc1ccc(-c2c[nH]c3nccc(-c4ccsc4)c23)c(OC)c1 + CCOc1ccccc1-n1c(C(C)N2CCN(C(=O)COc3ccc(Cl)cc3)CC2)nc2ccccc2c1=O [erastin]	0.675	0.834
